The panel holds about 79,000 compounds, 15% with a hit somewhere; the sample as a whole holds those more often. Unmarked numbers belong to inactive results. Active and inactive are the calls of the source. Cut-off read from the data, not from the text of the source: active = growth inhibition above about 70%; inactive = the rest.
Key:
[1] = NCI Yeast Anticancer Drug Screen. Data for the wt1 strain (AID 149);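 note: 0% = growth of vehicle-treated wt1 cultures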; conditions: S. cerevisiae wt1 strain (SPY 50644) growth inhibition, stronger effect = higher value
How it was run: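 Compounds are added to wt1 yeast cultures. Growth is then measured. Inhibition is expressed relative to vehicle-treated controls.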

[2] = NCI Yeast Anticancer Drug Screen. Data for the rad50EPP+ strain (AID 151);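 note: 0% = growth of vehicle-treated control cultures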; conditions: S. cerevisiae rad50 mutant strain, stronger effect = higher value
How it was run: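 rad50EPP+ yeast treated with test compounds. Readout: growth vs vehicle control.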

[3] = NCI Yeast Anticancer Drug Screen. Data for the mgt1 strain (AID 153); conditions: S. cerevisiae mgt1 mutant growth inhibition, stronger effect = higher value
How it was run: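 Growth inhibition relative to vehicle controls was scored for the mgt1 yeast strain after compound exposure.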

[4] = NCI Yeast Anticancer Drug Screen. Data for the rad50 strain (AID 155);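 note: 0% = growth of vehicle-only cultures of the same strain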; conditions: S. cerevisiae rad50 strain growth inhibition, stronger effect = higher value
How it was run: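 Inhibition values express reduced yeast growth in compound-treated cultures relative to vehicle-treated controls.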

[5] = NCI Yeast Anticancer Drug Screen. Data for the mec2-1 strain (AID 157); conditions: S. cerevisiae mec2-1 strain, stronger effect = higher value
How it was run: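 Growth inhibition is read against vehicle-treated controls after compound exposure of the mec2-1 yeast strain, which is defective in DNA damage repair or cell cycle control.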

[6] = NCI Yeast Anticancer Drug Screen. Data for the sgs1 mgt1 strain (AID 161);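 note: 0% = growth of cultures given vehicle only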; conditions: S. cerevisiae sgs1 mgt1 strain, stronger effect = higher value
How it was run: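 Percent growth inhibition was derived by comparing compound-exposed mutant yeast with vehicle-exposed cultures. The strain carries alterations in DNA damage repair.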

[7] = NCI Yeast Anticancer Drug Screen. Data for the CLN2oe strain (AID 163);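 note: 0% = growth of vehicle-only control cultures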; conditions: S. cerevisiae CLN2oe strain, stronger effect = higher value
How it was run: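 Compound-treated yeast; growth vs vehicle ctrl = % inhibition. Genetically altered strain (cell-cycle control).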

[8] = NCI Yeast Anticancer Drug Screen. Data for the cln2 rad14 strain (AID 165);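 note: 0% = growth equal to vehicle treated cultures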; conditions: S. cerevisiae cln2 rad14 strain, stronger effect = higher value
How it was run: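 Growth inhibition, relative to vehicle-treated controls, is the read-out. The test organism is a yeast strain with defined genetic alterations, cln2 rad14.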

[9] = NCI Yeast Anticancer Drug Screen. Data for the bub3 strain (AID 167); conditions: S. cerevisiae bub3 mutant strain, stronger effect = higher value
How it was run: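 Steps: expose the mutant yeast strain to compound; grow alongside vehicle-treated cultures; measure growth; express inhibition against the vehicle cultures.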

[10] = NCI Yeast Anticancer Drug Screen. Data for the wt2 strain (AID 169);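 note: 0% = growth of vehicle-treated yeast cultures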; conditions: S. cerevisiae wt2 strain growth inhibition, stronger effect = higher value
How it was run: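 Compound exposure of yeast; growth compared with vehicle controls; inhibition reported.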

[11] = NCI Yeast Anticancer Drug Screen. Data for the mlh1 strain (AID 171);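 note: 0% = growth of vehicle-treated control cultures of the same strain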; conditions: S. cerevisiae mlh1 strain growth inhibition, stronger effect = higher value
How it was run: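 Compounds are applied to a genetically altered yeast strain, and its growth is compared with that of vehicle-treated cultures to give percent inhibition.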

[12] = NCI Yeast Anticancer Drug Screen. Data for the sgs1 strain (AID 173);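 note: 0% = growth of vehicle-only control cultures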; conditions: S. cerevisiae sgs1 mutant, stronger effect = higher value
How it was run: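 Compounds applied to genetically altered yeast; growth compared with vehicle-treated cultures to give % inhibition.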

[13] = NCI Yeast Anticancer Drug Screen. Data for the mlh1 rad18 strain (AID 175); conditions: S. cerevisiae mlh1 rad18 strain growth inhibition, stronger effect = higher value
How it was run: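 Cells of a genetically altered yeast strain, deficient in DNA damage repair, were treated with compound. Their growth was then compared with that of vehicle-treated cultures to give inhibition.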

[14] = NCI Yeast Anticancer Drug Screen. Data for the rad18 strain (AID 177); conditions: S. cerevisiae rad18 mutant growth inhibition, stronger effect = higher value
How it was run: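 Compounds are applied to a repair-deficient yeast strain, and growth is compared with that of vehicle-treated cultures to give percent inhibition.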

[15] = NCI Yeast Anticancer Drug Screen. Data for the rad52 strain (AID 147);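 note: 0% = growth of vehicle-treated control cultures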; conditions: S. cerevisiae rad52 mutant growth inhibition, stronger effect = higher value
How it was run: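 DNA repair-defective yeast; compound exposure; growth scored against vehicle controls.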

[16] = NCI Yeast Anticancer Drug Screen. Data for the rad14 strain (AID 159);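 note: 0% = growth of vehicle-treated control cultures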; conditions: S. cerevisiae rad14 strain growth inhibition, stronger effect = higher value
How it was run: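 A mutant yeast strain defective in DNA damage repair is treated with compound; inhibition of its growth is scored against untreated, vehicle-exposed cultures.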

[17] = at 5.0 µM (retest, dose inferred, filed as 0.5)
[18] = at 50.0 µM (retest, dose inferred, filed as 5.0)

## Cc1ccc(NC(Nc2ccc(C)cc2C)=C(C(Cl)=C(Cl)Cl)[N+](=O)[O-])c(C)c1
[1]; at 1.2 µM
  growth inhibition: 2%
[1]; at 3.7 µM
  growth inhibition: 3%
[1]; at 11.0 µM
  growth inhibition: 34%
[1]; at 33.0 µM
  growth inhibition: 99% (active)
[1]; at 100.0 µM
  growth inhibition: 96% (active)
[2]; at 1.2 µM
  growth inhibition: 8%
[2]; at 3.7 µM
  growth inhibition: 10%
[2]; at 11.0 µM
  growth inhibition: 19%
[2]; at 33.0 µM
  growth inhibition: 38%
[2]; at 100.0 µM
  growth inhibition: 71% (active)
[3]; at 1.2 µM
  growth inhibition: 0%
[3]; at 3.7 µM
  growth inhibition: 4%
[3]; at 11.0 µM
  growth inhibition: 21%
[3]; at 33.0 µM
  growth inhibition: 99% (active)
[3]; at 100.0 µM
  growth inhibition: 95% (active)
[4]; at 1.2 µM
  growth inhibition: 1%
[4]; at 3.7 µM
  growth inhibition: 4%
[4]; [17]
  growth inhibition: 90% (active)
[4]; at 11.0 µM
  growth inhibition: 72% (active)
[4]; at 33.0 µM
  growth inhibition: 99% (active)
[4]; [18]
  growth inhibition: 98% (active)
[4]; at 50.0 µM
  growth inhibition: 98% (active)
[4]; at 100.0 µM
  growth inhibition: 92% (active)
[5]; at 1.2 µM
  growth inhibition: 0%
[5]; at 3.7 µM
  growth inhibition: 5%
[5]; [17]
  growth inhibition: 74% (active)
[5]; at 11.0 µM
  growth inhibition: 49%
[5]; at 33.0 µM
  growth inhibition: 99% (active)
[5]; [18]
  growth inhibition: 98% (active)
[5]; at 50.0 µM
  growth inhibition: 98.8% (active)
[5]; at 100.0 µM
  growth inhibition: 94% (active)
[6]; [17]
  growth inhibition: 94% (active)
[6]; [18]
  growth inhibition: 99% (active)
[6]; at 50.0 µM
  growth inhibition: 98.9% (active)
[7]; at 1.2 µM
  growth inhibition: -3%
[7]; at 3.7 µM
  growth inhibition: -1%
[7]; at 11.0 µM
  growth inhibition: 48%
[7]; at 33.0 µM
  growth inhibition: 99% (active)
[7]; at 100.0 µM
  growth inhibition: 94% (active)
[8]; [17]
  growth inhibition: 27%
[8]; [18]
  growth inhibition: 98% (active)
[8]; at 50.0 µM
  growth inhibition: 98.7% (active)
[9]; at 1.2 µM
  growth inhibition: -2%
[9]; at 3.7 µM
  growth inhibition: -4%
[9]; [17]
  growth inhibition: 67%
[9]; at 11.0 µM
  growth inhibition: 30%
[9]; at 33.0 µM
  growth inhibition: 99% (active)
[9]; [18]
  growth inhibition: 98% (active)
[9]; at 50.0 µM
  growth inhibition: 98.3% (active)
[9]; at 100.0 µM
  growth inhibition: 91% (active)
[10]; at 1.2 µM
  growth inhibition: 2%
[10]; at 3.7 µM
  growth inhibition: 4%
[10]; at 11.0 µM
  growth inhibition: 47%
[10]; at 33.0 µM
  growth inhibition: 99% (active)
[10]; at 100.0 µM
  growth inhibition: 94% (active)
[11]; at 1.2 µM
  growth inhibition: 1%
[11]; at 3.7 µM
  growth inhibition: 5%
[11]; at 11.0 µM
  growth inhibition: 35%
[11]; at 33.0 µM
  growth inhibition: 99% (active)
[11]; at 100.0 µM
  growth inhibition: 94% (active)
[12]; at 1.2 µM
  growth inhibition: 1%
[12]; at 3.7 µM
  growth inhibition: 11%
[12]; at 11.0 µM
  growth inhibition: 70% (active)
[12]; at 33.0 µM
  growth inhibition: 99% (active)
[12]; at 100.0 µM
  growth inhibition: 93% (active)
[13]; [17]
  growth inhibition: 96% (active)
[13]; [18]
  growth inhibition: 98% (active)
[13]; at 50.0 µM
  growth inhibition: 98.3% (active)
[14]; at 1.2 µM
  growth inhibition: 2%
[14]; at 3.7 µM
  growth inhibition: 7%
[14]; at 11.0 µM
  growth inhibition: 72% (active)
[14]; at 33.0 µM
  growth inhibition: 99% (active)
[14]; at 100.0 µM
  growth inhibition: 92% (active)

## CC1(C)C(O)OC(O)C1(C)C (stereo unspecified)
[15]; at 1.2 µM
  growth inhibition: 0%
[15]; at 3.7 µM
  growth inhibition: 0%
[15]; at 11.0 µM
  growth inhibition: 2%
[15]; at 33.0 µM
  growth inhibition: 7%
[15]; at 100.0 µM
  growth inhibition: 30%
[2]; at 1.2 µM
  growth inhibition: 0%
[2]; at 3.7 µM
  growth inhibition: -1%
[2]; at 11.0 µM
  growth inhibition: 2%
[2]; at 33.0 µM
  growth inhibition: 1%
[2]; at 100.0 µM
  growth inhibition: 12%
[3]; at 1.2 µM
  growth inhibition: -1%
[3]; at 3.7 µM
  growth inhibition: -1%
[3]; at 11.0 µM
  growth inhibition: 2%
[3]; at 33.0 µM
  growth inhibition: 16%
[3]; at 100.0 µM
  growth inhibition: 10%
[4]; at 1.2 µM
  growth inhibition: -1%
[4]; at 3.7 µM
  growth inhibition: -2%
[4]; [17]
  growth inhibition: 15%
[4]; at 11.0 µM
  growth inhibition: 0%
[4]; at 33.0 µM
  growth inhibition: 5%
[4]; [18]
  growth inhibition: 8%
[4]; at 50.0 µM
  growth inhibition: 69%
[4]; at 100.0 µM
  growth inhibition: 25%
[5]; at 1.2 µM
  growth inhibition: 0%
[5]; at 3.7 µM
  growth inhibition: 2%
[5]; [17]
  growth inhibition: 1%
[5]; at 11.0 µM
  growth inhibition: 2%
[5]; at 33.0 µM
  growth inhibition: 6%
[5]; [18]
  growth inhibition: -10%
[5]; at 50.0 µM
  growth inhibition: 29.4%
[5]; at 100.0 µM
  growth inhibition: 23%
[16]; at 1.2 µM
  growth inhibition: -2%
[16]; at 3.7 µM
  growth inhibition: -2%
[16]; at 11.0 µM
  growth inhibition: 0%
[16]; at 33.0 µM
  growth inhibition: 3%
[16]; at 100.0 µM
  growth inhibition: 22%
[6]; [17]
  growth inhibition: -9%
[6]; [18]
  growth inhibition: 14%
[6]; at 50.0 µM
  growth inhibition: 58.5%
[7]; at 1.2 µM
  growth inhibition: -10%
[7]; at 3.7 µM
  growth inhibition: -3%
[7]; at 11.0 µM
  growth inhibition: 0%
[7]; at 33.0 µM
  growth inhibition: -5%
[7]; at 100.0 µM
  growth inhibition: 3%
[8]; [17]
  growth inhibition: 32%
[8]; [18]
  growth inhibition: 7%
[8]; at 50.0 µM
  growth inhibition: 24.4%
[9]; at 1.2 µM
  growth inhibition: -7%
[9]; at 3.7 µM
  growth inhibition: -7%
[9]; [17]
  growth inhibition: -8%
[9]; at 11.0 µM
  growth inhibition: -6%
[9]; at 33.0 µM
  growth inhibition: -8%
[9]; [18]
  growth inhibition: -13%
[9]; at 50.0 µM
  growth inhibition: 37.4%
[9]; at 100.0 µM
  growth inhibition: -6%
[10]; at 1.2 µM
  growth inhibition: -1%
[10]; at 3.7 µM
  growth inhibition: 1%
[10]; at 11.0 µM
  growth inhibition: 5%
[10]; at 33.0 µM
  growth inhibition: 5%
[10]; at 100.0 µM
  growth inhibition: 10%
[11]; at 1.2 µM
  growth inhibition: 0%
[11]; at 3.7 µM
  growth inhibition: -1%
[11]; at 11.0 µM
  growth inhibition: 4%
[11]; at 33.0 µM
  growth inhibition: 6%
[11]; at 100.0 µM
  growth inhibition: 18%
[12]; at 1.2 µM
  growth inhibition: 1%
[12]; at 3.7 µM
  growth inhibition: 5%
[12]; at 11.0 µM
  growth inhibition: 11%
[12]; at 33.0 µM
  growth inhibition: 25%
[12]; at 100.0 µM
  growth inhibition: 63%
[13]; [17]
  growth inhibition: 3%
[13]; [18]
  growth inhibition: 56%
[13]; at 50.0 µM
  growth inhibition: 60.8%
[14]; at 1.2 µM
  growth inhibition: -1%
[14]; at 3.7 µM
  growth inhibition: 2%
[14]; at 11.0 µM
  growth inhibition: 13%
[14]; at 33.0 µM
  growth inhibition: 31%
[14]; at 100.0 µM
  growth inhibition: 77% (active)

Source: PubChem BioAssay (NCI)
